# Assay outcomes: PubChem, National Center for Advancing Translational Sciences (NCATS)
# Only some compounds are listed: those with a hit (about 9.5% of all), similar ones and a draw of the others.
# Pf growth 96h – inhibits malaria parasite growth, 96 h. P. falciparum luciferase reporter growth, 96 h. Potency, µM (titrated, usually from 28.7 µM), for the others: top-dose activity change, negative = inhibition, usual class: inhibitors. actives 6.9% (n = 320,000). AID 504834; active means well fitted inhibition curve with a large enough effect; inconclusive means small, poorly fitted or top-dose-only effect, or another doubt; inactive means no such curve, though single readings can be large or run the other way; further: on the % scale 0 is the no-effect control and ±100 the full control effect
#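 Readout is luminescence from an integrated firefly luciferase in P. falciparum. Red cells, 2% hematocrit and 0.05% parasitemia final, were cultured with compound through two parasite generations (96 hours) at 37 C, 5% CO2.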
# SARS PLpro yeast – inhibitors of SARS-CoV papain-like protease in yeast; Potency, µM (top dose mostly 32.9 µM), for the others: top-dose activity, positive = growth rescue, usual class: activators; S. cerevisiae expressing SARS-CoV PLpro, growth rescue; actives 0.19% (n = 330,000); AID 485353; further: 0% is about no effect; nearly all actives have a fitted effect of over 55% in size
# NS1 function inh – blocks influenza NS1 protein function; actives 0.4% (n = 270,000); Potency, µM (doses to about 46.1 µM), for inactives: at the highest dose activity, positive = more growth; further: actives are rising curves; nearly all actives have a fitted effect of over 50% in size
#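 Recovery from NS1-induced slow growth read by OD600 in budding yeast switched to galactose assay medium (pH 6.0, -URA) at 1:100 dilution. Compound 23 nl per well; the matching strain lacking NS1 serves as control.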
# Pf growth 48h – inhibits P. falciparum growth in the first generation, 48 h | P. falciparum luciferase growth in erythrocytes, 48 h | Potency, µM (doses to about 28.7 µM), inactives show at the highest dose activity change, negative = inhibition, most hits filed as inhibitors | actives 5.9% (n = 310,000) | AID 504832; active means well fitted inhibition curve with a large enough effect; inconclusive means small, poorly fitted or top-dose-only effect, or another doubt; inactive means no such curve, though single readings can be large or run the other way; further: on the % scale 0 is the no-effect control and ±100 the full control effect
#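 Luciferase-expressing parasites in RBCs, 2% Hct / 0.1% parasitemia final; RPMI 1640 + 0.5% Albumax; 37 C, 5% CO2, one generation; luminescence read-out, lower signal = inhibition.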
# RE007 growth inh – less growth of the S. pombe RE007 Vpr strain. Potency, µM (highest dose often 92.2 µM), for the others: at the highest dose activity change, negative = less growth, most hits filed as inhibitors. AID 651644. S. pombe RE007 Vpr strain, BacTiter-Glo ATP luminescence, 24 h. actives 0.21% (n = 360,000); active means well fitted falling curve with a large enough effect; inconclusive means small, poorly fitted or top-dose-only effect; inactive means no such curve, though single readings can be large or run the other way; further: on the % scale 0 is the no-effect control and ±100 the full control effect; nearly all actives have a fitted effect of over 50% in size
#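 Fission yeast RE007 carrying one integrated HIV-1 vpr copy, seeded at OD 0.01 in PMG+AL medium with 23 nL pinned compound. Grown 24 h at 30 degrees; viability read by BacTiter-Glo luminescence after 5 min.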
# * marks the source's active call; other numbers are inactive results; ? = inconclusive; nt = no result shown; [ ] = another dose, or the depositor's remark. Unless noted, the call rests on the fitted dose curve. Potency means the concentration at half of the fitted maximal effect.
SMILES,Pf growth 96h,SARS PLpro yeast,NS1 function inh,Pf growth 48h,RE007 growth inh
COc1ccc(C(=O)NCC(c2ccco2)N2CCc3ccccc32)cc1 (configuration not stated),?,-1.0%,nt,?,-10.7%
C=C(C)COc1ccc(-c2nc(N)ncc2-c2ccc(Cl)cc2)c(O)c1,?,-6.4%,9.2%,13.1µM*,?
Cc1csc(NC(=O)C2CCCN(S(=O)(=O)c3cccnc3)C2)n1 (configuration not stated),8.9%,0.1%,-4.0%,nt,17.7%
CCN1CCN(c2cc3c(cc2F)c(=O)c(C(=O)O)cn3C2CC2)CC1,8.28µM*,3.6%,-1.5%,?,-16.9%[18.4 µM]
COc1ccc(CCn2c(=N)c(C(=O)N3CCN(C)CC3)cc3c(=O)n4ccccc4nc32)cc1,?,4.4%,-7.1%,nt,-7.0%
O=C(NCCCN1CCCC1=O)c1cccc(S(=O)(=O)Nc2ccc(F)cc2)c1,13.1µM*,2.8%,nt,?,14.6%
Cc1nc2ccccc2c(=O)[nH]1,nt,-2.9%,4.5%,nt,-7.0%
COc1cc(/C=C/C(=O)c2ccc(O)cc2)ccc1OCC#N,?,-8.6%,-6.8%,13.1µM*,-3.5%
Oc1cccc(-c2nnc(-c3cccc(O)c3)nn2)c1,nt,nt,nt,nt,-8.1%
O=C(NCCc1ccc(F)cc1)C(=O)NCC1CCCN1S(=O)(=O)c1cccs1 (configuration not stated),?,2.4%,nt,13.1µM*,-5.2%
CC1(c2ccccc2Br)NC(=O)N(CC(=O)NC2CCCCC2)C1=O (configuration not stated),11.7µM*,-9.8%,nt,?,2.9%
CC(=O)N1CCCN(Cc2cn(-c3ccc(C)cc3)nc2-c2cccc(C)c2)CC1,?,-0.3%,1.7%,9.28µM*,5.4%
